# Compound activity: PubChem, National Center for Advancing Translational Sciences (NCATS)
# TbPYK inhibitor: inhibitors of Trypanosoma brucei pyruvate kinase; Potency, µM (doses to about 76.8 µM), usual class: inhibitors; AID 624173; Q57TT1; TbPYK enzyme, Kinase-Glo Plus ATP luminescence, 45 min; 410,000 tested, 0.12% active; note: nearly all actives have a fitted effect of over 50% in size
#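 Luminescent Kinase-Glo Plus end-point after 45 min room-temperature reaction of T. brucei pyruvate kinase started with 130 uM ADP (final). Buffer TEA 50 mM pH 7.2 with KCl, MgCl2, BSA, Tween-20; titration-based qHTS with fitted concentration-effect curves.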
# AmpC inh no detg: inhibitors of E. coli AmpC beta-lactamase without detergent; P00811; AmpC nitrocefin hydrolysis, absorbance 480 nm, 0.0001% Triton; Potency, µM (titrated, usually from 57.1 µM), usual class: inhibitors; 330,000 tested, 0.52% active; note: nearly all actives have a fitted effect of over 20% in size
# Target sequence (P00811 whole entry, looked up): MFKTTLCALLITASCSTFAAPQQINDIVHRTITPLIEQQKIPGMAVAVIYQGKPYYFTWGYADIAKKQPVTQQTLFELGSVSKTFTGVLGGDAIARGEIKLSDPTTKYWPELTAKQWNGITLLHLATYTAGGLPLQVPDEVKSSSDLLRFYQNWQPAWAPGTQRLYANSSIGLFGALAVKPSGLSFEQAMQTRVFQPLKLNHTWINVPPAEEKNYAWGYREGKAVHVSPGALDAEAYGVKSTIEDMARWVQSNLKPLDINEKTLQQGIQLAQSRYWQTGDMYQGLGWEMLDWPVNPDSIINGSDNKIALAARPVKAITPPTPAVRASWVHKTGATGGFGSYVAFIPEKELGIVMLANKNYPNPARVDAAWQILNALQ
#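 AmpC (5.3 nM in the dispensed reagent) in 20 mM phosphate pH 7.0 with 0.01% (detergent screen) or 0.0001% Triton X-100 was preincubated with compounds for 15 min at room temperature. Nitrocefin was then added from an 800 uM solution, and hydrolysis was followed at 480 nm.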
# RE007 growth inh: less growth of the S. pombe RE007 Vpr strain; Potency, µM (highest dose often 92.2 µM), most hits filed as inhibitors; S. pombe RE007 Vpr strain, BacTiter-Glo ATP luminescence, 24 h; 360,000 tested, 0.21% active; active = well fitted falling curve with a large enough effect; inconclusive = small, poorly fitted or top-dose-only effect; inactive = no such curve, though single readings can be large or run the other way; note: nearly all actives have a fitted effect of over 50% in size
#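 Fission yeast strain RE007, carrying one chromosomally integrated HIV-1 vpr copy, was seeded at OD 0.01 in PMG+AL medium with 23 nL pinned compound. After 24 h at 30 °C and 99% humidity, viability was read by BacTiter-Glo luminescence.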
# Sm TGR block: S. mansoni TGR enzyme inhibition; Q962Y6; purified TGR, DTNB reduction, TNB absorbance 405 nm; Potency, µM (highest dose often 114 µM), most hits filed as inhibitors; 360,000 tested, 3% active; note: nearly all actives have a fitted effect of over 60% in size
#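 First, TGR (20 nM dispensed) and NADPH were mixed with compound. Second, a 15 min room-temperature incubation followed. Third, further NADPH and then DTNB were added to start the reaction. Finally, TNB absorbance was monitored kinetically.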
# SARS PLpro yeast: inhibitors of SARS-CoV papain-like protease in yeast | 330,000 tested, 0.19% active | AID 485353 | S. cerevisiae expressing SARS-CoV PLpro, growth rescue | Potency, µM (highest dose often 32.9 µM), actives largely listed as activators; calls by dose curve; note: nearly all actives have a fitted effect of over 55% in size
# AmpC inh detg: blocks E. coli AmpC beta-lactamase in detergent assay. AmpC hydrolysis of nitrocefin, absorbance 480 nm, 0.01% Triton. Potency, µM (doses to about 114 µM), hits mostly inhibitors. 370,000 tested, 0.041% active; note: nearly all actives have a fitted effect of over 25% in size
#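 AmpC (5.3 nM in the dispensed reagent) in 20 mM phosphate pH 7.0 with 0.01% (detergent screen) or 0.0001% Triton X-100 was preincubated with compounds for 15 min at room temperature. Nitrocefin was then added from an 800 uM solution, and hydrolysis was followed at 480 nm.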
# Hits are given with their value; n = inactive; u = inconclusive; x = not tested or not shown. This is a sample that favours compounds with a hit; in the whole collection about 3.3% have one here. Unless noted, calls come from the whole dose curve; as a rule, active = well fitted curve in the direction sought with a large enough effect; inconclusive = small, poorly fitted or top-dose-only effect, or another doubt; inactive = no such curve, though single readings can be large; an effect the other way counts as inactive or inconclusive.
SMILES,TbPYK inhibitor,AmpC inh no detg,RE007 growth inh,Sm TGR block,SARS PLpro yeast,AmpC inh detg
CCCC(=O)Nc1ccc2c(c1)nc1n2CCN(CCOC)C1,n,n,n,20µM,n,n
COc1ccc(CNC(=O)CSc2ncc(S(=O)(=O)c3ccc(C)c(Cl)c3)c(=O)[nH]2)cc1,n,x,x,n,x,n
CCCCN(CC)CCNC(=O)CN1C(=O)COc2ccc(S(=O)(=O)N3CCOCC3)cc21,n,x,x,n,x,n
Cc1ccc(O)c(NC2=C(Cl)C(=O)N(Cc3ccccc3)C2=O)c1,35µM,n,n,x,n,n
Cc1onc(-c2c(F)cccc2Cl)c1C(=O)OCC(=O)NCc1ccco1,n,n,n,18µM,n,n
O=C(Cn1ncn2c(cc3sccc32)c1=O)NCCc1ccccc1,n,x,x,n,x,n
CCOc1ccc(NC(=O)C(=O)NCCc2sc(-c3ccc(C)cc3)nc2C)cc1,n,x,x,n,x,n
COc1ccc2c(Sc3ccc(C)cc3)c(C(=O)NCc3ccc(F)cc3)[nH]c2c1,n,x,x,45µM,x,n
COc1cc(NC(=O)C(CC(C)C)NS(=O)(=O)c2ccc3c(c2)CCN3C(C)=O)cc(OC)c1 (stereo not drawn),n,x,x,n,x,n
N#CC1=C(N)OC2=C(CC/C2=C\c2ccccc2)C1c1ccccc1 (stereo not drawn),n,11.2µM,n,11.2µM,n,n
CCc1ccc(N2C(=O)c3sc4nnc(-c5ccccc5)c(=O)n4c3C2=O)cc1,n,n,n,10µM,n,n
O=c1c(=O)n(-c2ccccc2)ccn1Cc1cccc(C(F)(F)F)c1,n,x,x,n,x,n
COc1ccc(NS(=O)(=O)c2ccc(-c3cnc(C4CC4)o3)cc2)cc1Cl,n,x,x,n,x,n
O=[N+]([O-])c1ccc(/C=N/NC(=S)Nc2ccccc2)o1,n,n,n,u,n,n
Cc1ccc2cc(CCl)c(Cl)nc2c1,n,n,n,25µM,n,n
CSc1ncc(Cl)c(C(=O)Nc2nnc(SC)s2)n1,n,n,n,n,n,n
CCCS(=O)(=O)c1nc(S(=O)(=O)c2ccc(C)cc2)c(N2CCc3ccccc3C2)s1,n,n,n,25µM,n,u
NS(=O)(=O)c1ccc(Oc2ccc(S(N)(=O)=O)cc2)cc1,n,n,n,n,n,n
O=C(COC(=O)CNC(=O)c1ccccc1)NCCc1ccccc1,n,n,n,n,n,n
CN(CCOc1ccccc1)Cc1ccccc1,n,x,n,x,x,x
CN(CC(=O)Nc1c(Cl)cccc1Cl)C(=O)c1ccccc1SCC(=O)N1CCCC1,n,n,n,n,n,n
COc1ccc2[nH]c(C)c(CCN(Cc3cccs3)C(=S)Nc3cccc(F)c3)c2c1,n,45µM,n,u,n,n
CC(=O)NC(=S)Nc1ccc(NC(=S)NC(=O)/C=C/c2ccco2)cc1,n,n,n,17.8µM,n,n
COc1ccc(-c2noc(CNC(=O)c3ccccc3Br)n2)cc1,n,x,x,n,x,n
COC(=O)C1=COC(C)C2CN3CCc4c([nH]c5cc(OC)c(OC)cc45)C3CC12 (stereo not drawn),n,n,n,20µM,n,n
SMILES,TbPYK inhibitor,AmpC inh no detg,RE007 growth inh,Sm TGR block,SARS PLpro yeast,AmpC inh detg
Cc1ccccc1-c1nc(CS(=O)(=O)CC(=O)NCCCN2CCCC2=O)c(C)o1,n,n,n,20µM,n,n
Cc1ccc2nc(N(Cc3cccnc3)C(=O)CCOc3ccccc3)sc2c1,n,x,x,u,x,n
CC(C)(O)/C=C1/Oc2ccccc2C1N1CCCCC1 (stereo not drawn),n,n,n,35.5µM,n,n
CCCn1nc2cc(C(=O)NCc3ccc4c(c3)OCO4)ccc2c1OCC,n,n,n,n,n,n
O=C(NCSc1ccccc1)c1ccccc1,n,n,n,n,n,n
O=C(NC1(C(F)(F)F)Oc2ccccc2O1)N1CCCC1,n,n,n,40µM,n,n
Cc1ccccc1-c1nc(CS(=O)CC(=O)NCCN2CCN(Cc3ccccc3)CC2)c(C)o1 (stereo not drawn),n,n,n,n,n,u
COc1cccc(NC(=O)C2CC(=O)n3cnnc3S2)c1 (stereo not drawn),n,n,35µM,0.63µM,n,n
